Bioassay records: PubChem, several laboratories
Compounds with a hit are over-represented: about 1.8% of the library has one in this group of screens.
DSG3 Ab inh: inhibitors of pemphigus antibody binding to human desmoglein-3; P32926; DSG3-coupled beads, scFv-anti-DSG3-GFP binding, flow cytometry; hits give low values; binding (percent of control), % at 10 µM; 310,000 tested, 0.48% active;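 active = binding more than 3 SD below its plate's average and above zero; inconclusive = below that plate limit but binding exactly zero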;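 note: hits lower antibody fragment binding to DSG3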
GRK2 aptamer HTS: human GRK2 inhibition via aptamer displacement | 330,000 tested, 0.59% active | bead flow cytometry, FAM-aptamer displacement from GRK2 | P25098 | inhibition of aptamer binding, % at 10 µM;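 active = inhibition of aptamer binding above 40%, roughly 3 SD of noise, on plates passing a quality check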;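 note: median bead fluorescence of bound FAM aptamer so fluorescent compounds give negative values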
HDAC3 inhib: human HDAC3 inhibition. O15379. recombinant HDAC3, fluorogenic peptide/trypsin coupled, fluorescence. inhibition, % at 8.3 µM. 320,000 tested, 0.15% active; in the data active = inhibition above about 26%, passing the limit was not always enough; inconclusive = no clear call, values can overlap the other calls
PKD1 kinase inh: inhibitors of human PKD1 kinase | Q15139 | PKD1 kinase fluorescence polarization assay | inhibition, % (concentration not given with the values) | 200,000 tested, 0.056% active | AID 797
VLA-4 inh: inhibition in a human VLA-4 binding assay. VLA-4 expressing cells, ligand binding flow cytometry. inhibition, % (about 7 µM as worked out from the volumes in the protocol). 330,000 tested, 0.2% active. AID 2557
LANA-H2A inh: blocks KSHV LANA binding to histone H2A/H2B; Q9QR71; cell-free LANA-H2A/H2B peptide, fluorescence polarization; inhibition, % (test concentration not listed); 320,000 tested, 0.6% active; AID 2629; in the data active = inhibition mostly above about 10%, no sharp cut-off; inactive = mostly below about 6.7%
Numbers stand for hits; i = inactive; ? = inconclusive; nt = no result given; + = active, no number; ! = not active in a repeat. Cut-off read from the data, not from the text of the source, unless noted: active = inhibition above about 50%; inactive = the rest.

SMILES	DSG3 Ab inh	GRK2 aptamer HTS	HDAC3 inhib	PKD1 kinase inh	VLA-4 inh	LANA-H2A inh
O=C(COc1cccnc1[N+](=O)[O-])Nc1cc(S(=O)(=O)N2CCCCC2)ccc1Cl	85	i	i	nt	i	i
Cc1ccc(N(C)S(=O)(=O)c2csc(C(N)=O)c2)cc1C	i	i	i	nt	i	i
Cc1ccc(C(=O)CCC(=O)O)cc1	nt	i	i	i	i	i
O=C(Cn1nnc(-c2ccc(Cl)cc2)n1)NC(=O)NC1CCCC1	i	nt	nt	nt	nt	nt
COc1ccc(C2(c3ccc(OC)cc3)NC(=O)N(CC(=O)Nc3ccc(N4CCOCC4)cc3)C2=O)cc1	3.0	i	i	nt	i	i
COc1cc(N=c2ssnc2Cl)c(OC)cc1Cl	85	i	i	i	i	i
NS(=O)(=O)c1cc2c(cc1Cl)NC(CC1CCCC1)NS2(=O)=O (centres undefined)	i	i	i	nt	i	i
CCc1nnc(NC(=O)CSCc2cc(=O)n3nc(C)sc3n2)s1	i	i	i	nt	i	i
Cc1ccccc1OCC(=O)NCC(c1cccs1)N1CCOCC1 (centres undefined)	i	i	i	nt	i	i
O=C(c1ccc(S(=O)(=O)Nc2ccccc2F)cc1)N1CCCC1	i	nt	nt	nt	nt	nt
COc1ccc(NC(=O)CN(C)C(=O)c2ccccc2SCC(=O)N2CCCC2)cc1	i	i	i	nt	i	19
CC(=O)Nc1ccc(C(=O)OCCc2ccccc2)cc1	i	i	i	nt	i	15
CCC(NC(=O)CCc1nnc(-c2cc(C)on2)o1)C12CC3CC(CC(C3)C1)C2 (centres undefined)	i	i	i	nt	i	i
CCC(C)(C)c1ccc(OCCCC[n+]2ccc(C)cc2)c(C(C)(C)CC)c1	nt	i	34	i	i	i
CC1(C)C(C(=O)OCC(Cl)(Cl)Cl)N2C(=O)C(NC(=O)Cc3ccccc3)C2S1=O (centres undefined)	i	i	i	nt	i	i
CN(C)S(=O)(=O)N1CCN(S(=O)(=O)c2ccc3ccccc3c2)CC1	73	i	i	i	i	i
Oc1ccc(N=C/C=C/c2cccc(Br)c2)cc1-c1nc2ccccc2s1	i	85	i	i	i	i
O=C(Cn1c(=O)oc2cc(S(=O)(=O)N3CCCCCC3)ccc21)NC1CCCCCCC1	i	i	i	i	i	i
CC(=O)Nc1ccc(NC(=O)C2CC(=O)N(Cc3ccco3)C2)cc1 (centres undefined)	i	nt	nt	nt	nt	nt
COc1ccc(C(=O)Nc2ccc(NC(=O)C3CC3)cn2)cc1	i	i	i	nt	i	i
OC(C#CCN1CCCC1)(c1ccccc1)c1cccnc1 (centres undefined)	i	nt	i	nt	i	27
CCCCNc1c2c3c(cccc3n(C)c1=O)C(=O)c1ccccc1-2	i	i	i	i	i	23
CCOc1cc(/C=C2\CCCC(C(=O)C(F)(F)F)=C2O)ccc1O	i	i	34.8	i	i	i
COc1cccc(/C=C/C(=O)OCC(=O)c2ccccc2)c1OC	i	i	i	nt	i	i
COc1ccccc1CCNC(=O)C(=O)Nc1cc2c3c(c1)CC(=O)N3CCC2	i	i	i	nt	i	i
SMILES	DSG3 Ab inh	GRK2 aptamer HTS	HDAC3 inhib	PKD1 kinase inh	VLA-4 inh	LANA-H2A inh
NC(=O)c1ccc(NC(=O)COC(=O)c2ccc(Cl)nc2)cc1	i	i	i	nt	i	12
Cc1occc1C(=O)NCc1ccc2c(c1)OCO2	i	i	i	i	i	i
CC(C)Cn1c(CCCNC(=O)c2ccc(F)cc2)nc2ccccc21	i	i	i	i	i	11
O=C(c1ccccc1F)N1CCN(S(=O)(=O)c2ccc3c(c2)OCCO3)CC1	i	i	32	i	i	i
O=C(N1CCOCC1)C12CCC3CC(CC(C3)C1)C2	i	i	i	i	i	i
O=c1c2ccccc2sn1-c1ccc(Cl)cc1Cl	61	nt	nt	nt	nt	nt
Cc1nc(NC(=O)c2cccc(-c3cc4ccccc4oc3=O)c2)ccc1Br	i	i	nt	i	i	nt
Nc1cccc2c1C(=O)N(CCOc1ccc(F)cc1)C2=O	i	i	i	nt	i	i
Cc1cc(C(=O)NCC(=O)OCC(=O)NCC2CCCO2)ccc1[N+](=O)[O-] (centres undefined)	50.0	i	i	nt	i	i
O=C1C=C(c2ccc3cc[nH]c3c2)C[C@@H](c2ccc3c(c2)OCO3)C1	i	i	i	nt	i	i
O=CNn1cnc2c(oc3nc(-c4ccccc4)cc(-c4ccco4)c32)c1=O	78	i	i	i	i	i
COc1cccc(/C=C/C(=O)OCC(=O)c2ccc(C)c(C)c2)c1OC	i	i	i	nt	i	20
CC(C)(C)NC(=O)C(OC(=O)c1cccs1)c1ccc(F)cc1 (centres undefined)	-16	i	?	i	i	i
CC1(C)C(c2cccs2)=[N+]([O-])C2(CCCCC/C2=N\O)N1O (centres undefined)	i	i	i	i	i	13
Cc1ccc(CN(C(=O)c2ccco2)C(C(=O)NC2CCCC2)c2cccnc2)cc1 (centres undefined)	nt	i	i	i	i	+
C=CCSc1nnc2nc3c(nn12)c1cc(C)ccc1n3CC=C	-30	i	i	i	i	i
COc1ccc(N2CCN(S(=O)(=O)c3cccc(C(F)(F)F)c3)CC2)cc1	-25.3	i	i	i	i	i
COc1ccc(-c2c(-c3ccccc3OC)sc3ccccc23)cc1OC	i	i	i	nt	i	i
CCOc1cc(C=O)ccc1OS(=O)(=O)c1ccc(NC(C)=O)cc1	i	i	i	i	i	i
COc1ccc(/C=C/C(=O)O)cc1S(=O)(=O)N1CCC(C)CC1	i	i	i	nt	i	i
O=C(NCCC1=CCCCC1)C(=O)NCc1ccncc1	52	i	i	i	i	i
NS(=O)(=O)c1ccc(N/C=C/C(=O)c2ccc(Br)cc2)cc1	93	i	i	i	i	i
O=C(Nc1ccccc1O)c1ccc([N+](=O)[O-])cc1	i	i	52.8	nt	i	i
COc1ccccc1-c1c(C)oc2cc(OC(=O)c3ccco3)ccc2c1=O	i	i	31	i	i	i
CC(C)CCN(C)C1CCN(S(=O)(=O)c2cccc(C(F)(F)F)c2)CC1	?	i	i	i	i	24.5
O=C1C2C3CCCC3=C3CCCC3C2C(=O)N1c1cccc(Cl)c1 (centres undefined)	i	i	i	i	i	i
